# The supplement of paper PMC12282887
# ± gives the standard deviation of the averaged measurements.
# Key:
# Experiment in all cases: promoter activity interaction Z-score (Lux/OD deviation from empty-vector control); higher = stronger promoter induction by the compound
# [1] = test system: E. coli BW25113 robp lux reporter
# Method in brief: (§1)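 Reporter strains of E. coli BW25113 grew at 37°C in 40 µl LB Lennox in 384-well plates. Readings of OD600 and luminescence were taken every 30 min over 12 h, integrated over 0–8 h (wild type) or 1–9 h (deletion strains), and wells below 10% of the median growth value were excluded. Scores are Z-transformed residuals of growth-normalised luminescence from a fit against a control.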
# [2] = test system: E. coli BW25113 soxSp lux reporter
# Method in brief: as §1
# [3] = test system: E. coli BW25113 tolCp lux reporter
# Method in brief: as §1
# [4] = test system: E. coli BW25113 acrABp lux reporter
# Method in brief: as §1
# [5] = test system: E. coli BW25113 marRABp lux reporter
# Method in brief: as §1
# [6] = test system: E. coli BW25113 micFp lux reporter
# Method in brief: as §1
# [7] = test system: E. coli BW25113 ompFp lux reporter
# Method in brief: as §1
# [8] = 0.011 µg/ml, genetic background: ΔmarA
# [9] = 0.011 µg/ml, genetic background: Δrob
# [10] = 0.011 µg/ml, genetic background: ΔsoxS
# [11] = 0.022 µg/ml, genetic background: wild type
# [12] = 0.022 µg/ml, genetic background: ΔmarA
# [13] = 0.022 µg/ml, genetic background: Δrob
# [14] = 0.022 µg/ml, genetic background: ΔsoxS
# [15] = 0.044 µg/ml, genetic background: wild type
# [16] = 0.044 µg/ml, genetic background: ΔsoxS
# [17] = 0.011 µg/ml, genetic background: wild type
# [18] = 18.3 µg/ml, genetic background: wild type
# [19] = 18.3 µg/ml, genetic background: ΔmarA
# [20] = 18.3 µg/ml, genetic background: Δrob
# [21] = 18.3 µg/ml, genetic background: ΔsoxS
# [22] = 36.5 µg/ml, genetic background: wild type
# [23] = 36.5 µg/ml, genetic background: ΔmarA
# [24] = 36.5 µg/ml, genetic background: Δrob
# [25] = 36.5 µg/ml, genetic background: ΔsoxS
# [26] = 73.1 µg/ml, genetic background: wild type
# [27] = 73.1 µg/ml, genetic background: ΔmarA
# [28] = 73.1 µg/ml, genetic background: Δrob
# [29] = 73.1 µg/ml, genetic background: ΔsoxS
# [30] = 146.1 µg/ml, genetic background: wild type
# [31] = 146.1 µg/ml, genetic background: ΔmarA
# [32] = 146.1 µg/ml, genetic background: Δrob
compound,measurement,setting,value
COc1c(N2C[C@@H]3CCCN[C@@H]3C2)c(F)cc2c(=O)c(C(=O)O)cn(C3CC3)c12 [Moxifloxacin],promoter activity interaction Z-score,[1]; [8],0.716 ± 0.13
same,promoter activity interaction Z-score,[1]; [9],0.563 ± 0.16
same,promoter activity interaction Z-score,[1]; [10],0.0805 ± 0.38
same,promoter activity interaction Z-score,[1]; [11],0.311 ± 0.14
same,promoter activity interaction Z-score,[1]; [12],0.295 ± 0.073
same,promoter activity interaction Z-score,[1]; [13],0.251 ± 0.47
same,promoter activity interaction Z-score,[1]; [14],0.687 ± 0.83
same,promoter activity interaction Z-score,[1]; [15],-1.23 ± 0.75
same,promoter activity interaction Z-score,[1]; [16],1.18 ± 0.81
same,promoter activity interaction Z-score,[2]; [17],0.023 ± 0.037
same,promoter activity interaction Z-score,[2]; [8],-0.096 ± 0.089
same,promoter activity interaction Z-score,[2]; [9],0.0641 ± 0.18
same,promoter activity interaction Z-score,[2]; [10],0.135 ± 0.027
same,promoter activity interaction Z-score,[2]; [11],0.0383 ± 0.078
same,promoter activity interaction Z-score,[2]; [12],-0.0462 ± 0.065
same,promoter activity interaction Z-score,[2]; [13],-0.139 ± 0.043
same,promoter activity interaction Z-score,[2]; [14],0.616 ± 0.023
same,promoter activity interaction Z-score,[2]; [15],0.204 ± 0.017
same,promoter activity interaction Z-score,[2]; [16],2.34 ± 1.4
same,promoter activity interaction Z-score,[3]; [17],0.549 ± 0.068
same,promoter activity interaction Z-score,[3]; [8],-0.242 ± 0.2
same,promoter activity interaction Z-score,[3]; [9],-0.0406 ± 1.1
same,promoter activity interaction Z-score,[3]; [10],0.127 ± 0.0073
same,promoter activity interaction Z-score,[3]; [11],-0.356 ± 0.14
same,promoter activity interaction Z-score,[3]; [12],-0.296 ± 0.43
same,promoter activity interaction Z-score,[3]; [13],-0.0729 ± 0.065
same,promoter activity interaction Z-score,[3]; [14],1.75 ± 2.6
same,promoter activity interaction Z-score,[3]; [15],0.111 ± 0.07
same,promoter activity interaction Z-score,[3]; [16],0.782 ± 1.2
O=C(O)CN(CCN(CC(=O)O)CC(=O)O)CC(=O)O,promoter activity interaction Z-score,[4]; [18],-0.0934 ± 0.22
same,promoter activity interaction Z-score,[4]; [19],-0.603 ± 0.65
same,promoter activity interaction Z-score,[4]; [20],-0.36 ± 0.3
same,promoter activity interaction Z-score,[4]; [21],-0.525 ± 0.13
same,promoter activity interaction Z-score,[4]; [22],-0.397 ± 0.38
same,promoter activity interaction Z-score,[4]; [23],-0.546 ± 0.64
same,promoter activity interaction Z-score,[4]; [24],-0.8 ± 0.08
same,promoter activity interaction Z-score,[4]; [25],-0.688 ± 0.13
same,promoter activity interaction Z-score,[4]; [26],-0.174 ± 0.17
same,promoter activity interaction Z-score,[4]; [27],-0.55 ± 0.59
same,promoter activity interaction Z-score,[4]; [28],-0.865 ± 0.14
same,promoter activity interaction Z-score,[4]; [29],-0.724 ± 0.18
same,promoter activity interaction Z-score,[4]; [30],-0.36 ± 0.21
same,promoter activity interaction Z-score,[4]; [31],-1.25 ± 0.29
same,promoter activity interaction Z-score,[4]; [32],0.682 ± 0.76
same,promoter activity interaction Z-score,[5]; [18],-0.176 ± 0.11
same,promoter activity interaction Z-score,[5]; [19],-0.48 ± 0.29
same,promoter activity interaction Z-score,[5]; [20],-0.224 ± 0.07
same,promoter activity interaction Z-score,[5]; [21],-0.191 ± 0.04
same,promoter activity interaction Z-score,[5]; [22],-0.238 ± 0.25
same,promoter activity interaction Z-score,[5]; [23],-0.327 ± 0.086
same,promoter activity interaction Z-score,[5]; [24],-0.221 ± 0.16
same,promoter activity interaction Z-score,[5]; [25],-0.276 ± 0.012
same,promoter activity interaction Z-score,[5]; [26],-0.3324 ± 0.002
same,promoter activity interaction Z-score,[5]; [27],-0.545 ± 0.11
same,promoter activity interaction Z-score,[5]; [28],-0.378 ± 0.066
same,promoter activity interaction Z-score,[5]; [29],-0.175 ± 0.04
same,promoter activity interaction Z-score,[5]; [30],0.543 ± 0.16
same,promoter activity interaction Z-score,[5]; [31],1.07 ± 0.021
same,promoter activity interaction Z-score,[5]; [32],1.66 ± 0.58
same,promoter activity interaction Z-score,[6]; [18],0.0311 ± 0.38
same,promoter activity interaction Z-score,[6]; [19],0.0253 ± 0.09
same,promoter activity interaction Z-score,[6]; [20],-0.0661 ± 0.029
same,promoter activity interaction Z-score,[6]; [21],0.33 ± 0.3
same,promoter activity interaction Z-score,[6]; [22],0.187 ± 0.43
same,promoter activity interaction Z-score,[6]; [23],0.106 ± 0.075
same,promoter activity interaction Z-score,[6]; [24],-0.0635 ± 0.073
same,promoter activity interaction Z-score,[6]; [25],0.413 ± 0.38
same,promoter activity interaction Z-score,[6]; [26],0.253 ± 0.014
same,promoter activity interaction Z-score,[6]; [27],0.129 ± 0.061
same,promoter activity interaction Z-score,[6]; [28],0.0924 ± 0.051
same,promoter activity interaction Z-score,[6]; [29],0.66 ± 0.28
same,promoter activity interaction Z-score,[6]; [30],1.76 ± 0.36
same,promoter activity interaction Z-score,[6]; [31],2.53 ± 1.4
same,promoter activity interaction Z-score,[6]; [32],2.95 ± 1.1
same,promoter activity interaction Z-score,[7]; [18],-0.399 ± 0.35
same,promoter activity interaction Z-score,[7]; [19],-0.581 ± 0.52
same,promoter activity interaction Z-score,[7]; [20],-0.522 ± 0.013
same,promoter activity interaction Z-score,[7]; [21],0.261 ± 0.35
same,promoter activity interaction Z-score,[7]; [22],-0.73 ± 0.2
same,promoter activity interaction Z-score,[7]; [23],-0.519 ± 0.045
same,promoter activity interaction Z-score,[7]; [24],-0.748 ± 0.082
same,promoter activity interaction Z-score,[7]; [25],0.0564 ± 0.85
same,promoter activity interaction Z-score,[7]; [26],-1.22 ± 0.24
same,promoter activity interaction Z-score,[7]; [27],-0.836 ± 0.33
same,promoter activity interaction Z-score,[7]; [28],-0.994 ± 0.2
same,promoter activity interaction Z-score,[7]; [29],0.0122 ± 0.85
same,promoter activity interaction Z-score,[7]; [30],-1.07 ± 0.81
same,promoter activity interaction Z-score,[7]; [31],-1.23 ± 0.21
same,promoter activity interaction Z-score,[7]; [32],-1.04 ± 0.81
same,promoter activity interaction Z-score,[1]; [18],-0.212 ± 0.066
same,promoter activity interaction Z-score,[1]; [19],-1.05 ± 0.051
same,promoter activity interaction Z-score,[1]; [20],0.174 ± 0.67
same,promoter activity interaction Z-score,[1]; [21],0.244 ± 0.58
same,promoter activity interaction Z-score,[1]; [22],-0.656 ± 0.16
same,promoter activity interaction Z-score,[1]; [23],-0.174 ± 0.088
same,promoter activity interaction Z-score,[1]; [24],-0.454 ± 0.91
same,promoter activity interaction Z-score,[1]; [25],0.113 ± 1.1
same,promoter activity interaction Z-score,[1]; [26],-0.785 ± 0.22
same,promoter activity interaction Z-score,[1]; [27],-0.143 ± 0.47
same,promoter activity interaction Z-score,[1]; [28],-0.796 ± 0.055
same,promoter activity interaction Z-score,[1]; [29],-0.553 ± 0.47
same,promoter activity interaction Z-score,[1]; [30],-1.32 ± 0.071
same,promoter activity interaction Z-score,[1]; [31],-1.53 ± 0.59
same,promoter activity interaction Z-score,[2]; [18],-0.509 ± 0.063
same,promoter activity interaction Z-score,[2]; [19],-0.316 ± 0.052
same,promoter activity interaction Z-score,[2]; [20],-0.315 ± 0.048
same,promoter activity interaction Z-score,[2]; [21],-0.181 ± 0.14
same,promoter activity interaction Z-score,[2]; [22],-0.478 ± 0.23
same,promoter activity interaction Z-score,[2]; [23],-0.479 ± 0.017
same,promoter activity interaction Z-score,[2]; [24],-0.494 ± 0.011
same,promoter activity interaction Z-score,[2]; [25],-0.421 ± 0.15
same,promoter activity interaction Z-score,[2]; [26],-0.487 ± 0.045
same,promoter activity interaction Z-score,[2]; [27],-0.43 ± 0.35
same,promoter activity interaction Z-score,[2]; [28],-0.698 ± 0.13
same,promoter activity interaction Z-score,[2]; [29],-0.236 ± 0.11
same,promoter activity interaction Z-score,[2]; [30],1.26 ± 0.066
same,promoter activity interaction Z-score,[2]; [31],1.71 ± 1.1
same,promoter activity interaction Z-score,[2]; [32],1.4 ± 0.082
same,promoter activity interaction Z-score,[3]; [18],0.221 ± 0.32
same,promoter activity interaction Z-score,[3]; [19],-0.411 ± 0.67
same,promoter activity interaction Z-score,[3]; [20],-0.43 ± 0.067
same,promoter activity interaction Z-score,[3]; [21],0.426 ± 0.54
same,promoter activity interaction Z-score,[3]; [22],0.548 ± 0.048
same,promoter activity interaction Z-score,[3]; [23],-0.02 ± 1
same,promoter activity interaction Z-score,[3]; [24],-0.146 ± 0.27
same,promoter activity interaction Z-score,[3]; [25],-0.2 ± 0.11
same,promoter activity interaction Z-score,[3]; [26],-0.165 ± 0.86
same,promoter activity interaction Z-score,[3]; [27],-0.102 ± 0.4
same,promoter activity interaction Z-score,[3]; [28],-0.0689 ± 0.14
same,promoter activity interaction Z-score,[3]; [29],0.835 ± 0.86
same,promoter activity interaction Z-score,[3]; [30],1.75 ± 0.63
same,promoter activity interaction Z-score,[3]; [31],1.55 ± 0.38
same,promoter activity interaction Z-score,[3]; [32],1.79 ± 0.72
